Drawing on ChEMBL document CHEMBL4513216, “Probing the Open Global Health Chemical Diversity Library for Multistage-Active Starting Points for Next-Generation Antimalarials” (ACS Infect Dis, 2020), this text covers INHIBITION for 60 compounds.

Hit rate of the full screen: of about 69,000 compounds, about 8,600 (12%) showed an effect of 50% or more. The sample as a whole holds a higher share of strong results than the screen did.

The assay has as its system Plasmodium berghei. Briefly: Screen against P. berghei liver stage (PbLuc), transformed with Luciferase, at 10uM. It counts as functional, HepG2. The conditions noted are these: tested at 10 uM.
In the case of `Cc1cnn(C2CN(CC(=O)N(C)Cc3cccs3)C2)c1`, the INHIBITION is on record as 52.2%. In the case of `CNc1nc2c(c(C(=O)N3CCCC3)n1)CN(C(=O)C1CCCC1)CC2`, the INHIBITION was found to be 43.4%. Regarding `O=C(c1ccc(N2CCCC2)nc1)N1CCCC(c2nccs2)C1` (stereo not given), the INHIBITION is recorded as 17.2%. As to `CN(C)CC(C)(C)Cn1cnc(-c2ccccc2)c1-c1cccc(O)c1`, the INHIBITION amounted to -39.3%. The figure for `Cc1cc(CN2CCCN(c3ccc(C#N)cc3)CC2)no1` is 29.17%; for `Cc1ccc(-c2nnc(CN3CC(n4cc(C)cn4)C3)o2)cc1` it is -9.72%; for `CNC(=O)NC(=O)CCSc1ccccc1Cl` it is 41.8%. The figure for `O=C(CN1CCCc2cc(F)cc(F)c21)Nc1ccc(Br)cn1` is -5.57%. The figure for `NCc1ccnc(Oc2ccccc2)c1` is -18.5%; for `COc1ccccc1N1CC(NC(=O)Cn2cc(C(C)C)nn2)CC1=O` (stereo not given) it is -14.2%; for `Cc1cccc(OCC2CCCN(C(=O)Cn3ccccc3=O)C2)c1` (stereo not given) it is 13.6%.

On to `O=C(Nc1ccc(I)cc1C(=O)NCCN1CCOCC1)c1cccs1`, for which the INHIBITION came out at 25.4%.

On to `Cc1noc([C@]23COC[C@H]2CN(C(=O)COC2CCCC2)C3)n1`, for which the INHIBITION was -5.89%. The figure for `OC1(Cn2ccc3ncccc32)CCN(Cc2cccnc2)CC1` is 35.2%; for `O=C(NCc1ccc(N2CC=CC2)cc1)Nc1nnc(C2CC2)s1` it is 3.87%. Consider `O=C(COCC1CC[C@H]2[C@H](CCN2c2ncccn2)O1)N1CCCC1` (stereo not given in full), for which the INHIBITION is 7.31%.

Turning to `CCc1ncc2c(n1)CN(Cc1nc3c(F)cccc3[nH]1)CC2`, the INHIBITION is 52.8%.

As for `CC(C)C(=O)N1CCC2(CCCN(CCOc3ccccc3)C2)C1` (stereo not given), the INHIBITION turned out to be -4.27%. Consider `CC(C)CNC(=O)CNc1c(NCc2ccccn2)c(=O)c1=O`, for which the INHIBITION is given as -8.8%. With `CCN(Cc1ccoc1)C(=O)c1cc(C)c(C)c(S(N)(=O)=O)c1` the figure was -5.94%.

For `CCc1cnc(N2CCC3(CCN(Cc4cccc(C)c4)C3=O)C2)nc1` (stereo not given), the INHIBITION amounted to 60.5%. With `Cc1nc(S(=O)(=O)N2CCC3(CCCCC3)C2)cn1C` the figure was -9.2%. The figure for `CSc1nccc(N2CCC(NCc3ccc4c(c3)OCO4)CC2)n1` is 57.4%.

Regarding `Cc1cc(N2CCCC2c2cc(Nc3cnccn3)nc(C)n2)ncn1` (stereo not given), the INHIBITION was -50.2%. On to `Cc1cc(CN(C)CC2(O)CCCN(CCC3CCCCC3)C2=O)no1` (stereo not given), for which the INHIBITION was determined as 32.3%. For the compound `O=S(=O)(C1CC1)N1CCC2(CC1)CN(Cc1nccs1)CCO2`, the INHIBITION was determined as 23.3%.

As to `O=C(CNc1cc(-n2cnnn2)ccc1F)Nc1cc(F)ccc1F`, the INHIBITION is reported as 46.6%. With `Cn1ccnc1CNC(=O)CCc1cccc(F)c1` the figure was -0.35%; with `CN1C[C@@H]2CN(C(=O)C3CCOC3)C[C@@H]2C1=O` (stereo not given in full), 33%; with `CCSc1ccccc1C(=O)N(CCOC)Cc1ccoc1`, 25.1%. The figure for `Cc1noc(C)c1CS(=O)(=O)Cc1nc(C2CC2)no1` is 21.6%; for `COCCOCC(=O)Nc1ccc(Br)cc1F` it is -6.32%; for `NC(=O)CCC1CCCN(c2ccnc3cc(F)ccc23)C1` (stereo not given) it is 79.3%. The figure for `CC(=O)N1CCC(NS(=O)(=O)c2cccnc2)CC1` is 69.3%.

For the compound `CCN(C(=O)Nc1nccs1)C(C)c1cccc(O)c1` (stereo not given), the INHIBITION amounted to 71.3%. With `CC(C)c1nnc(CN2CCN(CC(O)c3ccccc3)CC2)o1` (stereo not given) the figure was 36.1%.

As for `c1ccc(CN2C[C@@H]3COC[C@]3(COCc3ccncc3)C2)nc1`, the INHIBITION is listed as 48.6%. The figure for `Cc1ncccc1C(=O)Nc1cccc(Cn2ccccc2=O)c1` is 38.5%; for `Brc1ccc2[nH]c3c(c2c1)CCCC3c1nn[nH]n1` (stereo not given) it is 0.0996%; for `O=C([C@H]1CN(Cc2nccs2)C[C@H]2OCC[C@@H]12)N1CCCCO1` it is 22.2%. The figure for `CCc1ccc(-c2noc(Cn3nc(C(N)=O)ccc3=O)n2)cc1` is -16.3%; for `Cc1ncsc1-c1nnc(C2CCN(Cc3ccc(F)cc3)CC2)o1` it is 35.3%; for `Cn1cc(S(=O)(=O)NC(=O)C2(c3ccccc3)CCC2)cn1` it is 2.97%. The figure for `O=C(O)C1(n2cccn2)CCN(Cc2nc(-c3ccccc3)no2)CC1` is 35.9%; for `O=S(=O)(c1cccs1)N1CCN2C[C@H](OCC3CC3)C[C@H]2C1` it is 8.85%; for `COc1ncc(Cl)c(NCc2ccc(C(=O)N(C)C)cc2)n1` it is 58.9%.

`COc1cc(CNCc2ccco2)ccc1OCCO`: the INHIBITION is listed as 10.6%. With `CC1CN(CC(=O)NCCc2ccncc2)Cc2ccccc2O1` (stereo not given) the figure was 60.9%; with `CC(C)Oc1cccc(F)c1C(C(=O)O)N(C)Cc1ccon1` (stereo not given), 71.2%. The figure for `CC(NC(=O)NCCCN1CCCC1=O)c1nncn1C` (stereo not given) is -7.31%; for `Fc1cnc(N2CCCC3(CN(Cc4cccs4)CCO3)C2)nc1` (stereo not given) it is 32.5%. The figure for `O=C(C[C@@H]1COC[C@H]2CN(C(=O)c3cccnc3)C[C@@H]12)N1CCCC1` is -19.5%; for `CC(CN1CC[C@@H]2CCCC[C@@H]2C1)n1cnc2ccccc21` (stereo not given in full) it is 3.58%; for `Cc1nnc2n1CCN(C(=O)C1CCC(n3cccc3)CC1)C2` (stereo not given) it is 20.8%.

Turning to `COCCN1CCC(CNc2nccc(-c3cnn(C)c3)n2)CC1`, the INHIBITION was 13.3%.

Consider `CCOCCCNC(=O)C(NC(=O)Cc1cccs1)c1ccc(C)cc1` (stereo not given), for which the INHIBITION is given as 54%. Take `Cc1nc(N(C)C)nc(-c2cccc(-c3ccn(CCCO)n3)c2)c1C`: the INHIBITION came out at 14.9%. The figure for `Cc1c(Cl)c(C(=O)NN2CCOCC2)nn1C` is 55.7%; for `O=C1CC(c2ccc(F)cc2)c2snc(C(=O)O)c2N1` (stereo not given) it is 15.9%. The figure for `O=C1CC(c2ccc3c(c2)OCO3)c2cnn(C3CCCC3)c2N1` (stereo not given) is 87.9%.
